From PubChem BioAssay (NCI)
The panel holds about 79,000 compounds, 15% with a hit somewhere; the sample as a whole holds those more often. Rule as the data show it: active = growth inhibition above about 70%; inactive = the rest.

What was measured:
[1] = NCI Yeast Anticancer Drug Screen. Data for the rad50 strain (AID 155);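 also: 0% = growth of vehicle-only cultures of the same strain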; settings: S. cerevisiae rad50 strain growth inhibition; at 50.0 µM; stronger effect = higher value
Procedure, shortened: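 Yeast carrying a defined DNA repair defect were exposed to test compounds, and growth was compared with vehicle-treated controls to give percent inhibition.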

[2] = NCI Yeast Anticancer Drug Screen. Data for the mec2-1 strain (AID 157); settings: S. cerevisiae mec2-1 strain, at 50.0 µM, stronger effect = higher value
Procedure, shortened: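 Compounds were applied to mec2-1 yeast cells. Their growth was then compared with that of vehicle-treated cultures to give growth inhibition.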

[3] = NCI Yeast Anticancer Drug Screen. Data for the sgs1 mgt1 strain (AID 161);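 also: 0% = growth of cultures given vehicle only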; settings: S. cerevisiae sgs1 mgt1 strain, at 50.0 µM, stronger effect = higher value
Procedure, shortened: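 Percent growth inhibition was derived by comparing compound-exposed mutant yeast with vehicle-exposed cultures. The strain carries alterations in DNA damage repair.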

[4] = NCI Yeast Anticancer Drug Screen. Data for the cln2 rad14 strain (AID 165);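 also: 0% = growth equal to vehicle treated cultures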; settings: S. cerevisiae cln2 rad14 strain, at 50.0 µM, stronger effect = higher value
Procedure, shortened: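 Strain: cln2 rad14 yeast, altered in cell cycle control and DNA damage repair. Read-out: growth inhibition vs vehicle.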

[5] = NCI Yeast Anticancer Drug Screen. Data for the bub3 strain (AID 167); settings: S. cerevisiae bub3 mutant strain, at 50.0 µM, stronger effect = higher value
Procedure, shortened: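 Compounds were applied to a genetically altered yeast strain carrying a cell-cycle control defect. Growth inhibition was scored against vehicle-treated controls.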

[6] = NCI Yeast Anticancer Drug Screen. Data for the mlh1 rad18 strain (AID 175); settings: S. cerevisiae mlh1 rad18 strain growth inhibition; at 50.0 µM; stronger effect = higher value
Procedure, shortened: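 A repair-deficient yeast strain is exposed to test compound, and growth is scored relative to vehicle-treated controls.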

Measured: growth inhibition

CO/N=C1C=C/C(=N\OC)C\1
inactive: [1] 10.7% | [2] -28.2% | [3] 0.5% | [4] 7.55% | [5] -19.1% | [6] 0.8%

CC(=O)OCC1OC(n2cnc3c(Cl)nc(Cl)nc32)CC1OC(C)=O (stereo unspecified)
inactive: [1] 37.3% | [2] 20.9% | [3] 24.4% | [4] 30.4% | [5] 5.2% | [6] 34.9%

O=C1c2ccccc2-c2nc(/C=C/c3ccccc3)cc3c2c1nc1ccccc13
inactive: [1] 10.2% | [2] 6.2% | [3] 8.6% | [4] 7% | [5] -9.5% | [6] -0.25%

CC(=O)Nc1ccc(C=O)cc1[N+](=O)[O-]
inactive: [1] 14.2% | [2] 33.3% | [3] 4.05% | [4] -12.8% | [5] -0.6% | [6] 13.4%

Cc1c(C(=O)CC(=O)C(=O)NC2C3CC4CC(C3)CC2C4)[n+](=O)c2ccccc2n1[O-] (stereo unspecified)
inactive: [1] -11.1% | [2] 0.8% | [3] -26.7% | [4] 16.3% | [5] -9.8% | [6] -20.4%

Nc1nc2nc[n-]c2c(=O)[nH]1.[NH2-].[NH2-].[NH2-].[NH2-].[NH2-].[Ru+6]
inactive: [1] 20.6% | [2] 4.55% | [3] 4.9% | [4] 2.5% | [5] -5.8% | [6] -4.9%

O=C(O)CCC(NC(=O)c1ccc(Nc2nc3ccc(C(F)(F)F)cc3nc2-c2ccccc2)cc1)C(=O)O (stereo unspecified)
inactive: [1] -11.5% | [2] 11.9% | [3] 4.75% | [4] -8.75% | [5] 1.25% | [6] -0.05%

Cc1ccsc1S(N)(=O)=O
inactive: [1] -21.1% | [2] -23.1% | [3] -10.6% | [4] -12.2% | [5] 11.4% | [6] -6.75%

C/C(=C/c1ccccc1)C(=O)O
inactive: [1] -3.8% | [2] -18.8% | [3] -22% | [4] -20.1% | [5] -20.8% | [6] -2.45%

CC(=O)C1CC=C(C)CC1 (stereo unspecified)
inactive: [1] -6.8% | [2] -9.55% | [3] 15.8% | [4] 14.6% | [5] -2.85% | [6] 2.6%

N#Cc1c(-c2ccccc2)cc(-c2ccccc2)[nH]c1=O
inactive: [1] 18.6% | [2] 7.4% | [3] 16.4% | [4] 11.7% | [5] 3.5% | [6] 22.9%

Nc1nnc2nc(CC(=O)c3ccc4ccccc4c3)c(=O)[nH]n12
inactive: [1] -1.85% | [2] 10.9% | [3] -0.1% | [4] -21.2% | [5] -4.15% | [6] 2.05%

COC(=O)[C@H]1C=C[C@H](OC2OC(COC(C)=O)C(OC(C)=O)C(OC(C)=O)C2OC(C)=O)n2c(=O)n(-c3ccccc3)c(=O)n21 (stereo partly specified)
inactive: [1] 8.3% | [2] 14% | [3] -1.25% | [4] 5.5% | [5] 15.8% | [6] -48%

Cc1nc(N)nc(C)c1N=Nc1cc(Br)ccc1Br
inactive: [1] 26.1% | [2] -14.1% | [3] -15.4% | [4] -13.7% | [5] 0.35% | [6] -7.6%

CSc1nc(NCc2ccc(Cl)cc2)c2[nH]c(C)nc2n1
inactive: [1] 7.7% | [2] -13.6% | [3] 18.4% | [4] -3% | [5] 20.1% | [6] 6.45%

CCN=C(N(CC)CC)N(CC)CC
inactive: [1] -12.1% | [2] 10.2% | [3] 2.95% | [4] -24.4% | [5] 62.7% | [6] 4.3%

O=C(COc1cccc(Cl)c1)Nc1ccccc1
inactive: [1] -2.9% | [2] -31.9% | [3] 7.85% | [4] -17.1% | [5] 39.7% | [6] 2.05%

O=C(CCn1[nH]c(=O)c(Cl)c(Cl)c1=O)NOCCCc1ccccc1
inactive: [1] 0.3% | [2] -21.7% | [3] -8.5% | [4] -7.95% | [5] 4.3% | [6] -11.6%

CN1CCC2(C1)C1CC3CC(C1)CC2C3 (stereo unspecified)
inactive: [1] 1.2% | [2] -13.9% | [3] -8.5% | [4] -7.3% | [5] 3.4% | [6] -9.35%

Nc1ccc(S(=O)(=O)Nc2nc(CN3CCCCC3)cs2)cc1
inactive: [1] 7.25% | [2] -2.5% | [3] 3.3% | [4] -38.5% | [5] -1.4% | [6] -7.85%

Cc1cccc(C)c1NC(=S)NC(=O)c1cccc(Cl)c1
inactive: [1] -13.6% | [2] -23% | [3] -2.9% | [4] -10.5% | [5] -20.4% | [6] -16.6%
